Measurements published in PubChem BioAssay (Tox21).
Inconclusive results are not listed. Calls of active or inactive are those of the source. Unless noted, calls follow the shape of the dose curve; as a rule, active = well fitted curve in the direction sought with a large enough effect in the repeat runs; inconclusive = weak or mixed curves; inactive = no such curve, though single readings can be large; an effect the other way counts as inactive or inconclusive. Where a SMILES comes first, the peptide text is derived from it. [ ]: non-standard residue; d: D form. pGlu = O=C1CC[C@@H](C(=O)O)N1

Experiments:
[1] = qHTS assay to identify small molecule antagonists of the estrogen related receptor (ERR) signaling pathway from Tox21 library - cell viability counter screen (AID 1224834); also: nearly all actives have a fitted effect of over 30% in size
Outline: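 Seeded ERR cells were rested 6 h at 37 C/5% CO2 before compounds, positive and negative controls or DMSO were added. Incubation continued for 17.5 h, and viability was then quantified by CellTiter-Fluor fluorescence.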

[2] = target: Luciferin 4-monooxygenase (Photinus pyralis) (UniProt P08659); assay: qHTS assay to identify small molecule inhibitors of firefly luciferase (AID 1224835); also: series mostly up to about 120 µM; nearly all actives have a fitted effect of over 25% in size
Luciferin 4-monooxygenase (Photinus pyralis), sequence (P08659 whole entry, looked up): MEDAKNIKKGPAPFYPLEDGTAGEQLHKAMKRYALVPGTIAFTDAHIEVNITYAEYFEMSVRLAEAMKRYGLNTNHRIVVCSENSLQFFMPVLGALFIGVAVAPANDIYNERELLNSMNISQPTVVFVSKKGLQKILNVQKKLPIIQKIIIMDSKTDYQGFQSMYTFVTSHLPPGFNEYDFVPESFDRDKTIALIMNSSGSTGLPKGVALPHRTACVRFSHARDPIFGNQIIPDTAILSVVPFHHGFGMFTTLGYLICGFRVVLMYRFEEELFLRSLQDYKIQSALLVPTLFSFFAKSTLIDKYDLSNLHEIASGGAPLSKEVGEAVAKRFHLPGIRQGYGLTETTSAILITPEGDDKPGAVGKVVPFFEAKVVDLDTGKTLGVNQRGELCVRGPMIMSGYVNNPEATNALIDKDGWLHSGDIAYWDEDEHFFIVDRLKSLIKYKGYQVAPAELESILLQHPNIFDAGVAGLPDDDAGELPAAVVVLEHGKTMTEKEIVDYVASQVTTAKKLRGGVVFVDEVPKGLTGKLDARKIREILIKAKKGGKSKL
Outline: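 Biochemical qHTS: compounds run as interplate titrations against purified firefly enzyme, with D-luciferin and ATP each at its KM concentration. Light output recorded by CCD imaging.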

[3] = qHTS assay to identify small molecule agonists of the constitutive androstane receptor (CAR) signaling pathway - cell viability counter screen (AID 1224836); also: series mostly up to about 92 µM; nearly all actives have a fitted effect of over 45% in size
Outline: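 Viability read-out: CellTiter-Fluor fluorescence after 23 h compound exposure at 37 C/5% CO2 in double-stable HepG2-CYP2B6-hCAR cells, with PK11195 present at 0.75 uM final; compounds tested in 15-point titration.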

[4] = qHTS assay to identify small molecule antagonists of the constitutive androstane receptor (CAR) signaling pathway - cell viability counter screen (AID 1224837); also: series mostly up to about 92 µM; nearly all actives have a fitted effect of over 45% in size
Outline: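 To flag cytotoxic false antagonists, HepG2 hCAR/CYP2B6-2.2kb cells were treated 23 hr with 15-concentration compound series and 50 nM CITCO at 37 C/5% CO2; CellTiter-Fluor fluorescence was the measured end point.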

[5] = target: Nuclear receptor subfamily 1 group I member 3 (Homo sapiens) (UniProt Q14994); assay: qHTS assay to identify small molecule antagonists of the constitutive androstane receptor (CAR) signaling pathway (AID 1224838);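 also: HepG2 cells stably expressing hCAR with CYP2B6 luciferase reporter stimulated by CITCO; nearly all actives have a fitted effect of over 40% in size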
Nuclear receptor subfamily 1 group I member 3 (Homo sapiens), sequence (Q14994 whole entry, looked up): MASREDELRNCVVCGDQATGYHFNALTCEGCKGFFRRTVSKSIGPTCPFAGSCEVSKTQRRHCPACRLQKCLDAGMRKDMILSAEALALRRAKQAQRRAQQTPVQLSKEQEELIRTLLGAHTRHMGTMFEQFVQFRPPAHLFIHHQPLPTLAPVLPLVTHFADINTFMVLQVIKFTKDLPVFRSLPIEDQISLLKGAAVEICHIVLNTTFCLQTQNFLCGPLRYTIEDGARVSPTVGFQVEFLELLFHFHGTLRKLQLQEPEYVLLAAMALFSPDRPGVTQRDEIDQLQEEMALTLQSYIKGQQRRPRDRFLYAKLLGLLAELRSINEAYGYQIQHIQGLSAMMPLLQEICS
Outline: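 Human hepatoma HepG2 cells expressing hCAR and a CYP2B6 promoter (2.2 kb) luciferase construct; compound titration (15 points) with 50 nM CITCO final, 24 h at 37 C/5% CO2; luminescence via ONE-Glo after 30 min at room temperature.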

[6] = target: Nuclear receptor subfamily 1 group I member 3 (Homo sapiens) (UniProt Q14994); assay: qHTS assay to identify small molecule agonists of the constitutive androstane receptor (CAR) signaling pathway (AID 1224839);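 also: HepG2 cells stably carrying human CAR and a CYP2B6 luciferase reporter; series mostly up to about 92 µM; nearly all actives have a fitted effect of over 15% in size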
Outline: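 Luminescence read-out (ONE-Glo, 30 min, room temperature) from double-stable HepG2-CYP2B6-hCAR cells exposed 24 h to 15-point compound series in presence of 0.75 uM PK11195 final.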

[7] = qHTS assay to identify small molecule antagonists of the estrogen related receptor signaling pathway with the pleiotropic PPARgamma coactivator (PGC) from Tox21 10K library - cell viability counter screen (AID 1224840; active = well fitted cell-killing curve with a large enough effect in the repeat runs, not every such curve was filed as active; also: nearly all actives have a fitted effect of over 40% in size)
Outline: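 Seeded PGC/ERR cells (2,000/well, 6 h, 37 C/5% CO2) get compound by pin tool; 17.5 h incubation at 37 C; CellTiter-Fluor added, 30 min, fluorescence measured.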

[8] = qHTS assay to identify small molecule antagonists of the estrogen related receptor signaling pathway with the pleiotropic PPARgamma coactivator (PGC) from Tox21 10K library (AID 1224841; call rule not given here; also: actives are mostly falling curves and most rising ones were filed inactive; nearly all actives have a fitted effect of over 50% in size; also: potency is read from the fitted curve at half-maximal effect; as to activity, negative = inhibition: series mostly up to about 92 µM)
Outline: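 Test chemicals dissolved in DMSO were applied to pre-incubated (6 h) PGC/ERR cells at 2,000 cells/well for an 18 h, 37 C treatment; reporter luminescence was then read using One-Glo.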

[9] = qHTS assay to identify small molecule agonists of the estrogen related receptor signaling pathway with the pleiotropic PPARgamma coactivator (PGC) from Tox21 10K library (AID 1224842); also: nearly all actives have a fitted effect of over 15% in size
Outline: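 PGC/ERR reporter cell line, 2,000 cells per well, incubated 6 h at 37 C before 23 nL compound in DMSO was added. After 18 h at 37 C, One-Glo luminescence read following 30 min at room temperature.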

[10] = target: Thyrotropin receptor (Homo sapiens) (UniProt P16473); assay: qHTS assay to identify small molecule agonists of the thyroid stimulating hormone receptor (TSHR) signaling pathway (AID 1224843; calls by dose curve; also: nearly all actives have a fitted effect of over 45% in size)
Thyrotropin receptor (Homo sapiens), sequence (P16473 whole entry, looked up): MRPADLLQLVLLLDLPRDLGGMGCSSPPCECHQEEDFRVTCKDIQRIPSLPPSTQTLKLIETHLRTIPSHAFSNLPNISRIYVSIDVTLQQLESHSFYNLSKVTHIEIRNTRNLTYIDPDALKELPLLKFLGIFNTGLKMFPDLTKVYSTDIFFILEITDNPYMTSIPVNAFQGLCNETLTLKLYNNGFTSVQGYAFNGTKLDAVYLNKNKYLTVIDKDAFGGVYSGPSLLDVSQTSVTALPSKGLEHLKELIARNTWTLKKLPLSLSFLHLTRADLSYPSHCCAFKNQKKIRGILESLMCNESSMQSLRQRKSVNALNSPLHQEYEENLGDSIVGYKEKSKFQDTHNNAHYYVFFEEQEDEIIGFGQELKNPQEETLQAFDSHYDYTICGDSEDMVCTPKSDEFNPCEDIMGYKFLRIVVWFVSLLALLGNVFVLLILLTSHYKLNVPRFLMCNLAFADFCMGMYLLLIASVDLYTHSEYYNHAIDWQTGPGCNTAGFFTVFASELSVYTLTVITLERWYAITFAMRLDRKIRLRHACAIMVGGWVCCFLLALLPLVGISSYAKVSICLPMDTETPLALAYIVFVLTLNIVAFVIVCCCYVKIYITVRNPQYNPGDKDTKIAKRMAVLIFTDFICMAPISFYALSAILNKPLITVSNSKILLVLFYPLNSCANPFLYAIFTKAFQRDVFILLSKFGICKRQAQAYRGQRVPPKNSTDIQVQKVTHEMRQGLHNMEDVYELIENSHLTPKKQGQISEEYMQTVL
Outline: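 Agonist-mode screen: TSHR HEK293 cells received test chemicals for half an hour at room temperature, then HTRF cAMP detection reagents for one hour prior to fluorescence measurement. Each chemical ran as a 15-concentration series, triplicated.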

[11] = qHTS assay to identify small molecule agonists of the hypoxia (HIF-1) signaling pathway - cell viability counter screen (AID 1224844; calls by dose curve; also: nearly all actives have a fitted effect of over 50% in size)
Outline: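 HRE-bla ME-180; 0.5% dFBS; cpd 17 h, 37C, 5% CO2; CellTiter-Glo lum., 30 min RT, post-FRET read, same wells.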

[12] = qHTS assay to identify small molecule agonists of H2AX (AID 1224845; active = well fitted activation curve with a large enough effect in the signal ratio in the repeat runs, not every such curve was filed as active; the % refers to the signal ratio)
Outline: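 Wild-type CHO-K1 cells, plated overnight, exposed 3hr at 37C to 15 concentrations (0.76% DMSO final). Lysed, then HTRF anti-pH2AX (S139) cryptate and anti-H2AX-d2 antibodies, 24 hr room temperature; 665/620 nm emission read.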

[13] = qHTS assay to identify small molecule agonists of the hypoxia (HIF-1) signaling pathway (AID 1224846; active = well fitted activation curve with a large enough effect in the signal ratio in the repeat runs, not every such curve was filed as active; the % refers to the signal ratio)
Outline: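 Reporter induction in HRE-bla ME-180 cells is taken as agonism: cells sit 5 hrs after plating, receive compounds or DMSO only, incubate 17 hrs at 37C under 5% CO2, and are loaded with CCF4-AM for beta-lactamase FRET measurement.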

[14] = qHTS assay to identify small molecule agonists of H2AX - cell viability counter screen (AID 1224847; calls by dose curve; also: top concentration of the series differs between compounds; nearly all actives have a fitted effect of over 30% in size)
Outline: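 CHO-K1 wt, 1000 cells/well, o/n 37C; cpds 15 conc, 3 h 37C, 0.76% DMSO; CellTiter-Glo, 30 min RT, luminescence.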

[15] = qHTS assay to identify small molecule antagonists of the estrogen related receptor (ERR) signaling pathway from Tox21 library (AID 1224848); also: nearly all actives have a fitted effect of over 50% in size
Outline: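 Quantitative high-throughput format: ERR reporter cells (2,000/well) pre-incubated 6 h, treated 18 h at 37 C with compounds in DMSO alongside positive and negative controls, then read by ONE-Glo luminescence.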

[16] = qHTS assay to identify small molecule agonists of the estrogen related receptor (ERR) signaling pathway from Tox21 library (AID 1224849; calls by dose curve; also: nearly all actives have a fitted effect of over 15% in size)
Outline: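 Tox21 compounds tested for ERR agonism in an NTP reporter cell line: 18 h treatment at 37 C, then ONE-Glo luminescence.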

[17] = qHTS RealTime-Glo MT Cell Viability Assay in HepG2 cells - 24 hour (AID 1224867); also: nearly all actives have a fitted effect of over 50% in size
Outline: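 Luminescence read-out: viable HepG2 cells reduce a prosubstrate to a NanoLuc substrate, giving a signal proportional to live cell number. Reads taken at 0, 8, 16, 24, 32 and 40 h of compound exposure at 37 C.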

[18] = qHTS RealTime-Glo MT Cell Viability Assay in HEK293 cells - 32 hour (AID 1224868)
Outline: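 Nonlytic real-time viability readout: viable cells convert prosubstrate to NanoLuc substrate, giving luminescence proportional to live cell number. HEK293, 600 cells/well, compound added after 5 h, continuous culture at 37 C.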

[19] = A CellTox Green Cytotoxicity Assay to monitor cytotoxicity in HEK293 cells - 0 hour (AID 1224869); also: nearly all actives have a fitted effect of over 50% in size
Outline: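 Tox21 screen in HEK293: membrane-impermeant cyanine dye fluoresces on binding dead-cell DNA; compound pinned 5 h post-seeding, plates held at 37 C, signal read repeatedly through 40 h.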

[20] = qHTS RealTime-Glo MT Cell Viability Assay in HepG2 cells - 40 hour (AID 1224870); also: nearly all actives have a fitted effect of over 50% in size
Outline: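 HepG2 cells (600/well) mixed with RealTime-Glo MT reagent, settled 5 h at 37 C/5% CO2 before compound addition. Nonlytic NanoLuc luminescence from viable-cell prosubstrate reduction read repeatedly during 40 h treatment at 37 C.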
% is scaled to controls: 0 for no effect and ±100 for the full control effect.

C=CCCC(=O)O
inactive: Potency [1] | Potency [2] | outcome [3] | outcome [4] | Potency [5] | Potency [6] | outcome [7] | Potency [8] | Potency [9] | Potency [10] | Potency [11] | Potency [12] | outcome [13] | outcome [14] | Potency [15] | outcome [16] | outcome [17] | Potency [18] | outcome [19] | Potency [20]

CCCCCCC1CCC(=O)O1 (configuration not stated)
inactive: Potency [1] | Potency [2] | outcome [3] | outcome [4] | Potency [5] | Potency [6] | outcome [7] | Potency [8] | Potency [9] | Potency [10] | Potency [11] | Potency [12] | outcome [13] | outcome [14] | Potency [15] | outcome [16] | outcome [17] | Potency [18] | outcome [19] | Potency [20]

CC(C)(C)c1ccc(-c2ccc(C(C)(C)C)cc2)cc1
inactive: Potency [1] | Potency [2] | outcome [3] | outcome [4] | Potency [5] | Potency [6] | outcome [7] | Potency [8] | Potency [9] | Potency [10] | Potency [11] | Potency [12] | outcome [14] | Potency [15] | outcome [16] | outcome [17] | Potency [18] | outcome [19] | Potency [20]

Cc1cccc(C)c1NC(=O)CC12CCCN1CCC2
inactive: Potency [1] | Potency [2] | outcome [3] | outcome [4] | Potency [5] | Potency [6] | outcome [7] | Potency [8] | Potency [9] | Potency [10] | Potency [11] | outcome [13] | outcome [14] | Potency [15] | outcome [16] | outcome [17] | Potency [18] | Potency [20]

Clc1cc(Cl)c(Cl)nc1Cl
inactive: Potency [1] | Potency [2] | outcome [3] | outcome [4] | Potency [5] | Potency [6] | outcome [7] | Potency [8] | Potency [9] | Potency [10] | Potency [11] | outcome [13] | outcome [14] | Potency [15] | outcome [16] | outcome [17] | Potency [18] | outcome [19] | Potency [20]

CC(C#N)(CCC(=O)O)N=NC(C)(C#N)CCC(=O)O (configuration not stated)
inactive: Potency [1] | Potency [2] | outcome [3] | outcome [4] | Potency [5] | Potency [6] | outcome [7] | Potency [8] | Potency [9] | Potency [10] | Potency [11] | Potency [12] | outcome [13] | outcome [14] | Potency [15] | outcome [16] | Potency [18] | outcome [19] | Potency [20]

Cc1cc(C)c(N=Nc2c(O)c(S(=O)(=O)O)cc3cc(S(=O)(=O)O)ccc23)cc1C
inactive: viability change, negative = cytotoxic [1] -4.92% [at 8.39 µM] | activity change, negative = inhibition [2] -6.78% [at 10.5 µM] | viability change, negative = cytotoxic [3] -15.6% [at 8.39 µM] | activity change, negative = cytotoxicity [4] 0.232% [at 8.39 µM] | activity, negative = inhibition [5] -3.25% [at 8.39 µM] | activation [6] 7.37% [at 8.39 µM] | viability change, negative = cytotoxic [7] -4.24% [at 8.39 µM] | activation [9] -8.18% [at 8.39 µM] | activity change, negative = cytotoxicity [11] -6.32% [at 6.97 µM] | activation (H2AX phosphorylation) [12] 1.25% [at 14 µM] | activation [13] -0.827% [at 7.01 µM] | activity change, negative = cytotoxicity [14] -10.4% [at 14 µM] | activity, negative = inhibition [15] -9.99% [at 8.39 µM] | activity change, positive = activation [16] -5.16% [at 8.39 µM] | activity change, negative = cytotoxic [20] -8.96% [at 6.97 µM]
active: Potency [8] 959 nM

CCOC(=O)OC(C)OC1=C(C(=O)Nc2ccccn2)N(C)S(=O)(=O)c2ccccc21 (configuration not stated)
inactive: Potency [1] | Potency [2] | outcome [3] | outcome [4] | Potency [5] | Potency [6] | outcome [7] | Potency [8] | Potency [9] | Potency [10] | Potency [11] | Potency [12] | outcome [13] | outcome [14] | Potency [15] | outcome [16] | outcome [17] | Potency [18] | outcome [19] | Potency [20]

COCCOCC(OC)OC
inactive: Potency [1] | Potency [2] | outcome [3] | outcome [4] | Potency [5] | Potency [6] | outcome [7] | Potency [8] | Potency [9] | Potency [10] | Potency [11] | outcome [13] | outcome [14] | Potency [15] | outcome [16] | outcome [17] | Potency [18] | outcome [19] | Potency [20]

CO[Si](C)(OC)c1ccccc1
inactive: Potency [1] | Potency [2] | outcome [3] | outcome [4] | Potency [5] | Potency [6] | outcome [7] | Potency [8] | Potency [9] | Potency [10] | Potency [11] | Potency [12] | outcome [13] | Potency [15] | outcome [16] | outcome [17] | Potency [18] | outcome [19] | Potency [20]

NS(=O)(=O)Cc1noc2ccccc12
inactive: Potency [1] | Potency [2] | outcome [3] | outcome [4] | Potency [5] | Potency [6] | outcome [7] | Potency [8] | Potency [9] | Potency [10] | Potency [11] | Potency [12] | outcome [14] | Potency [15] | outcome [16] | outcome [17] | Potency [18] | outcome [19] | Potency [20]

CCNC(=O)[C@@H]1CCCN1C(=O)[C@H](CCCN=C(N)N)NC(=O)[C@H](CC(C)C)NC(=O)CNC(=O)[C@H](Cc1ccc(O)cc1)NC(=O)[C@H](CO)NC(=O)[C@H](Cc1c[nH]c2ccccc12)NC(=O)[C@H](Cc1cnc[nH]1)NC(=O)[C@@H]1CCC(=O)N1 ([pGlu]HWSYGLRP-NHEt)
inactive: Potency [1] | Potency [2] | outcome [3] | outcome [4] | Potency [5] | Potency [6] | outcome [7] | Potency [8] | Potency [9] | Potency [10] | Potency [11] | Potency [12] | outcome [14] | Potency [15] | outcome [16] | Potency [18] | Potency [20]

CC1=NN(c2cccc(S(=O)(=O)O)c2)C(=O)C1
inactive: Potency [1] | Potency [2] | outcome [3] | outcome [4] | Potency [5] | Potency [6] | outcome [7] | Potency [8] | Potency [9] | Potency [10] | outcome [14] | Potency [15] | outcome [16] | outcome [17] | Potency [18] | outcome [19] | Potency [20]
